The molecules below were run against Serine/threonine-protein kinase PAK 6 (Homo sapiens) (UniProt Q9NQU5). Details: at 1 µM.
Serine/threonine-protein kinase PAK 6 (Homo sapiens), sequence (Q9NQU5 whole entry, looked up): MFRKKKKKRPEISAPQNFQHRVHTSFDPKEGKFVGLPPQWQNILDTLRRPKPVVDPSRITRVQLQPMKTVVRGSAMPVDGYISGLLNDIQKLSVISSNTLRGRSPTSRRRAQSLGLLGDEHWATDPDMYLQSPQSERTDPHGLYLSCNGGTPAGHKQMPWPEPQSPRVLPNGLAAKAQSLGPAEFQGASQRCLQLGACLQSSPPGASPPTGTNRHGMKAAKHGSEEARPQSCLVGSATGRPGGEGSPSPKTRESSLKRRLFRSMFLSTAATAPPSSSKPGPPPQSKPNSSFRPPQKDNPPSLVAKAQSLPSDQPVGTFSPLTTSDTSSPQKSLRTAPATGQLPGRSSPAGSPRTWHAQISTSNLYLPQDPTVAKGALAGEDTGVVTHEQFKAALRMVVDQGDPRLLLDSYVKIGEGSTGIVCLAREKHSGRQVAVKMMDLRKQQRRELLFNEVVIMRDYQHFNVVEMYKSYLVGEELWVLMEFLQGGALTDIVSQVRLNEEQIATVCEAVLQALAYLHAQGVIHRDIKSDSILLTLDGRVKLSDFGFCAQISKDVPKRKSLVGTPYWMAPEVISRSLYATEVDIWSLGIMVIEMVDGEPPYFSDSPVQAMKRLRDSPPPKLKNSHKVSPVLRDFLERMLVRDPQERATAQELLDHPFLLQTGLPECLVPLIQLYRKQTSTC

| SMILES | inhibition |
| --- | --- |
| COc1cc2ncn(-c3cc(OCc4ccccc4S(C)(=O)=O)c(C#N)s3)c2cc1OC | 9.78% |
| NS(=O)(=O)c1ccc(NC=C2C(=O)Nc3ccc4ncsc4c32)cc1 | -1.77% |
| O=C1Nc2ccccc2/C1=C/Nc1ccc2[nH]c(=O)[nH]c2c1 | -6.29% |
| Cc1ccc(C(=O)NC2CC2)cc1-c1ccc2[nH]ncc2c1 | -8.86% |
| COC(=O)c1cncc(/C=C/c2c(C)cc(O)cc2C)c1 | 7.57% |
| COc1cc(Nc2nccc(-c3cnn4ncccc34)n2)cc(OC)c1 | -1.82% |
| CCn1c(-c2nonc2N)nc2ccc(F)cc21 | 0.67% |
| NC(=O)c1cccc(Nc2nccc(Nc3cccc(F)c3)n2)c1 | -5.46% |
| CN(C)C(=O)O[C@H]1CN[C@H](C#Cc2cc3ncnc(Nc4ccc(OCc5cccc(F)c5)c(Cl)c4)c3s2)C1 | 7.18% |
| COc1cc2ncnc(Nc3ccc(C)c(O)c3)c2cc1OC | 0.34% |
| COc1cccc(-n2ncc3c(N/N=C/c4ccc(C)cc4)ncnc32)c1 | -8.44% |
| COC(=O)c1ccc2c(c1)C(=Cc1cc(Br)c(O)c(Br)c1)C(=O)N2 | -6.8% |
| Cc1ccc(Nc2ccnc(Nc3cccc(C(N)=O)c3)n2)cc1O | 4.03% |
| NS(=O)(=O)c1ccc(-c2cc3ccncc3cc2OCc2ccccc2)cc1 | 4.76% |

What follows are molecules tested on Tyrosine-protein kinase ABL1 (Homo sapiens), P00519 [E255K]. Details: at 0.1 µM.
Tyrosine-protein kinase ABL1 (Homo sapiens), P00519 [E255K], sequence (P00519 whole entry E255K): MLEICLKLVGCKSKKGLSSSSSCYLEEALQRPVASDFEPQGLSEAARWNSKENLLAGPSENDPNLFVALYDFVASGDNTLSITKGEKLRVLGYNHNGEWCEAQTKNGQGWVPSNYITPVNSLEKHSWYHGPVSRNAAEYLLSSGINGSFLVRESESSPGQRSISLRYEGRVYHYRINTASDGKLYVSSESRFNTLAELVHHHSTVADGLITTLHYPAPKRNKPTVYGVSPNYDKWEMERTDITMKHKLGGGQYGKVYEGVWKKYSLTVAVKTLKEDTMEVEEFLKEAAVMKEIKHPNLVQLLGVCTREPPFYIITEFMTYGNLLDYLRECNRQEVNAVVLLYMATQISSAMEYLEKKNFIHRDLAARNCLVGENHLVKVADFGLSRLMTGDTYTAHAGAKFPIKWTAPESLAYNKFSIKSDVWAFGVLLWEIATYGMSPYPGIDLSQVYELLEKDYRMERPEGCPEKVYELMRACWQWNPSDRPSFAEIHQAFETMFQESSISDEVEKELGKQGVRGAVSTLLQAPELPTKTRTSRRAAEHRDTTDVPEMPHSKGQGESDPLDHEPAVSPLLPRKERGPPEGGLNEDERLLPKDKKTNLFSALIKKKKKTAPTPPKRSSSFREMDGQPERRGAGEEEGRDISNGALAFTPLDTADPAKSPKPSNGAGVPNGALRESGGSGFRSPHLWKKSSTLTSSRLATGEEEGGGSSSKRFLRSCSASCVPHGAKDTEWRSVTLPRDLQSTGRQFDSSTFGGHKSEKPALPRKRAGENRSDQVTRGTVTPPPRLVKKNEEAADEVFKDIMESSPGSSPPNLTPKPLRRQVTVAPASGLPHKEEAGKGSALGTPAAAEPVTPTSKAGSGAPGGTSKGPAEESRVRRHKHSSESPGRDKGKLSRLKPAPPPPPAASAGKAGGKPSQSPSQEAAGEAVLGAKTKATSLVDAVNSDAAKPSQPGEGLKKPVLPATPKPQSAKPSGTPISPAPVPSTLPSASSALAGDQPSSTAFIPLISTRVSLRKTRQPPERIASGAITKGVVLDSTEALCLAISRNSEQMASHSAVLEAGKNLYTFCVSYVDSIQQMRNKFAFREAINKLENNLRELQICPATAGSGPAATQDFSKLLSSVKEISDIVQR

| SMILES | inhibition |
| --- | --- |
| CN1CCN(C(=O)c2ccc(NC(=O)Nc3ccc(N(C)c4ccnc(Nc5ccc(CS(C)(=O)=O)cc5)n4)cc3)cc2)CC1 | 3.11% |
| CC(C)c1ccc2c(c1)NC(=O)/C2=N/Nc1ccc(S(N)(=O)=O)cc1 | 1.09% |
| C[C@@H](Oc1cc(-n2cnc3ccc(OC[C@@H](O)CO)cc32)sc1C(N)=O)c1ccccc1Cl | 0.24% |
| CN(C)CCCn1c(-c2nonc2N)nc2cnccc21 | 3.28% |
| O=C1Nc2ccc(-c3cccnc3)cc2C1=Cc1cc(Br)c(O)c(Br)c1 | 3.78% |
| CC(C)c1ccc(Nc2nccc(-c3cnn4ncccc34)n2)cc1 | 1.9% |
| N#Cc1cccc(Nc2nccc(-c3cnn4ncccc34)n2)c1 | 7.52% |
| Cc1ccc(NC(=O)CC2CC2)cc1-c1ccc(C(=O)NCC2CC2)cc1 | 4.24% |
| Cc1ccc2c(c1)/C(=N/Nc1ccc(S(N)(=O)=O)cc1)C(=O)N2 | 0.74% |
| CCS(=O)(=O)c1ccc(OC)c(Nc2nccc(N(C)c3ccc4c(C)n[nH]c4c3)n2)c1 | 50.5% |
| Nc1nccc(-c2c(-c3ccc(F)cc3)nn3cc(C(F)(F)F)ccc23)n1 | -2.06% |
| N#Cc1c(NC(=O)c2ccccc2F)sc2c1CCCC2 | -0.62% |
| Cc1cc(Cl)cc2c1NC(=O)C2=NNc1ccc(S(N)(=O)=O)cc1 | 1.25% |
| c1ccc(Cc2nc3ccc(Nc4ncnc5ccccc45)cc3[nH]2)cc1 | 2.13% |
| Cc1ccc(O)cc1Nc1ccnc2ccc(S(C)(=O)=O)cc12 | 94.4% |
| COc1cc(/C=N/Nc2ncnc3c2cnn3C(C)C)ccc1O | 21.7% |
| FC(F)(F)c1ccc(-c2nn3ncccc3c2-c2ccnc(Nc3ccc4c(c3)OCCO4)n2)cc1 | -0.31% |

| SMILES | inhibition |
| --- | --- |
| Nc1ccc(C#Cc2cncnc2Nc2ccc(OCc3cccc(F)c3)c(Cl)c2)cc1 | 2.88% |
| COc1cc2ncn(-c3cc(OCc4ccccc4S(C)(=O)=O)c(C#N)s3)c2cc1OC | 9.96% |
| NS(=O)(=O)c1ccc(NC=C2C(=O)Nc3ccc4ncsc4c32)cc1 | 6.89% |
| Nc1nccc(-c2c(-c3ccc(F)cc3)ncn2CCCN2CCOCC2)n1 | 3.15% |
| O=C1Nc2ccccc2/C1=C/Nc1ccc2[nH]c(=O)[nH]c2c1 | 7.84% |
| Cc1ccc(C(=O)NC2CC2)cc1-c1ccc2[nH]ncc2c1 | -0.87% |
| COC(=O)c1cncc(/C=C/c2c(C)cc(O)cc2C)c1 | 6.85% |
| COc1cc(Nc2nccc(-c3cnn4ncccc34)n2)cc(OC)c1 | 6.96% |
| COc1ccc2ncnc(Nc3ccc(OCc4ccccc4)cc3)c2c1 | 1.91% |
| CCn1c(-c2nonc2N)nc2ccc(F)cc21 | 2.57% |
| NC(=O)c1cccc(Nc2nccc(Nc3cccc(F)c3)n2)c1 | 7.73% |
| CN(C)C(=O)O[C@H]1CN[C@H](C#Cc2cc3ncnc(Nc4ccc(OCc5cccc(F)c5)c(Cl)c4)c3s2)C1 | 2% |
| COc1cc2ncnc(Nc3ccc(C)c(O)c3)c2cc1OC | 42.3% |
| COc1cccc(-n2ncc3c(N/N=C/c4ccc(C)cc4)ncnc32)c1 | 18.9% |
| COC(=O)c1ccc2c(c1)C(=Cc1cc(Br)c(O)c(Br)c1)C(=O)N2 | 2.18% |
| Cc1ccc(Nc2ccnc(Nc3cccc(C(N)=O)c3)n2)cc1O | 71.2% |
| NS(=O)(=O)c1ccc(-c2cc3ccncc3cc2OCc2ccccc2)cc1 | 2.82% |

What follows are molecules tested on Tyrosine-protein kinase ABL1 (Homo sapiens), P00519 [E255K]. Details: at 1 µM.

| SMILES | inhibition |
| --- | --- |
| CN1CCN(C(=O)c2ccc(NC(=O)Nc3ccc(N(C)c4ccnc(Nc5ccc(CS(C)(=O)=O)cc5)n4)cc3)cc2)CC1 | 29.9% |
| CC(C)c1ccc2c(c1)NC(=O)/C2=N/Nc1ccc(S(N)(=O)=O)cc1 | 12% |
| C[C@@H](Oc1cc(-n2cnc3ccc(OC[C@@H](O)CO)cc32)sc1C(N)=O)c1ccccc1Cl | 5.92% |
| CN(C)CCCn1c(-c2nonc2N)nc2cnccc21 | 4.1% |
| O=C1Nc2ccc(-c3cccnc3)cc2C1=Cc1cc(Br)c(O)c(Br)c1 | 8.72% |
| CC(C)c1ccc(Nc2nccc(-c3cnn4ncccc34)n2)cc1 | 4.45% |
| N#Cc1cccc(Nc2nccc(-c3cnn4ncccc34)n2)c1 | 33% |
| Cc1ccc(NC(=O)CC2CC2)cc1-c1ccc(C(=O)NCC2CC2)cc1 | 5.26% |
| Cc1ccc2c(c1)/C(=N/Nc1ccc(S(N)(=O)=O)cc1)C(=O)N2 | 3.57% |
| CCS(=O)(=O)c1ccc(OC)c(Nc2nccc(N(C)c3ccc4c(C)n[nH]c4c3)n2)c1 | 88.7% |
| Nc1nccc(-c2c(-c3ccc(F)cc3)nn3cc(C(F)(F)F)ccc23)n1 | -1.18% |
| N#Cc1c(NC(=O)c2ccccc2F)sc2c1CCCC2 | 1.08% |
| Cc1cc(Cl)cc2c1NC(=O)C2=NNc1ccc(S(N)(=O)=O)cc1 | 5.11% |
| c1ccc(Cc2nc3ccc(Nc4ncnc5ccccc45)cc3[nH]2)cc1 | 4.34% |
| Cc1ccc(O)cc1Nc1ccnc2ccc(S(C)(=O)=O)cc12 | 95.8% |
| COc1cc(/C=N/Nc2ncnc3c2cnn3C(C)C)ccc1O | 71% |
| FC(F)(F)c1ccc(-c2nn3ncccc3c2-c2ccnc(Nc3ccc4c(c3)OCCO4)n2)cc1 | 0.99% |

| SMILES | inhibition |
| --- | --- |
| Nc1ccc(C#Cc2cncnc2Nc2ccc(OCc3cccc(F)c3)c(Cl)c2)cc1 | 3.39% |
| COc1cc2ncn(-c3cc(OCc4ccccc4S(C)(=O)=O)c(C#N)s3)c2cc1OC | 46.7% |
| NS(=O)(=O)c1ccc(NC=C2C(=O)Nc3ccc4ncsc4c32)cc1 | 37.9% |
| Nc1nccc(-c2c(-c3ccc(F)cc3)ncn2CCCN2CCOCC2)n1 | 4.81% |
| O=C1Nc2ccccc2/C1=C/Nc1ccc2[nH]c(=O)[nH]c2c1 | 15% |
| Cc1ccc(C(=O)NC2CC2)cc1-c1ccc2[nH]ncc2c1 | -0.81% |
| COC(=O)c1cncc(/C=C/c2c(C)cc(O)cc2C)c1 | 38% |
| COc1cc(Nc2nccc(-c3cnn4ncccc34)n2)cc(OC)c1 | 46% |
| COc1ccc2ncnc(Nc3ccc(OCc4ccccc4)cc3)c2c1 | 2.75% |
| CCn1c(-c2nonc2N)nc2ccc(F)cc21 | 4.59% |
| NC(=O)c1cccc(Nc2nccc(Nc3cccc(F)c3)n2)c1 | 47% |
| CN(C)C(=O)O[C@H]1CN[C@H](C#Cc2cc3ncnc(Nc4ccc(OCc5cccc(F)c5)c(Cl)c4)c3s2)C1 | 3.31% |
| COc1cc2ncnc(Nc3ccc(C)c(O)c3)c2cc1OC | 85.8% |
| COc1cccc(-n2ncc3c(N/N=C/c4ccc(C)cc4)ncnc32)c1 | 65.3% |
| COC(=O)c1ccc2c(c1)C(=Cc1cc(Br)c(O)c(Br)c1)C(=O)N2 | 13.1% |
| Cc1ccc(Nc2ccnc(Nc3cccc(C(N)=O)c3)n2)cc1O | 93.4% |
| NS(=O)(=O)c1ccc(-c2cc3ccncc3cc2OCc2ccccc2)cc1 | 3.92% |

Source: ChEMBL document CHEMBL1961873, “Compounds: GSK PKIS; Assays: Nanosyn kinase panel” (2012)
